The results in this text go back to PubChem BioAssay (NCI).

This is part of a sample that, as a whole, favours compounds with a hit. Of some 83,000 tested, about 20% had one in any assay.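 Testing used 96-well plates and a 48-hour single-concentration exposure. Example: -40 means 40% of the starting cells died.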 Values without a mark were called inactive. Activity calls are given as the source filed them. How the source made its calls: active means growth percent below 10; inactive means the rest.

Among the test systems are HT29 colon; SNB-75 CNS; SNB-19 CNS; U251 CNS; PC-3 prostate; SK-MEL-5 melanoma; UACC-62 melanoma; LOX IMVI melanoma; SK-MEL-28 melanoma; SK-MEL-2 melanoma.
Holding throughout (experiment): NCI-60 one-dose screen, 48 h (100 = growth as untreated, 0 = no growth, -100 = all killed)
Holding throughout (conditions): 10 µM unless noted

On to `Nc1ncc(-c2ccc3ncnc(N4CCc5cc(F)c(Cl)cc54)c3c2)cc1CO`, for which the growth is 12.7% in the assay with HT29 colon; -28.6% (active) with SNB-75 CNS; 19.1% with SNB-19 CNS; 18.8% in the assay with U251 CNS; 8.02% (active) in the assay on PC-3 prostate; -72.4% (active) in the assay with SK-MEL-5 melanoma. In addition, the growth was -60.5% (active) in the assay with UACC-62 melanoma, 7.2% (active) in the assay on LOX IMVI melanoma, -4.29% (active) in the assay on SK-MEL-28 melanoma and -63.4% (active) with SK-MEL-2 melanoma.

With `Cc1ccc(-c2nc(C(Cl)Cl)nc3cc(-c4ccccc4)nn23)cc1`, the growth with HT29 colon was -43.7% (active); with SNB-75 CNS it was -3.07% (active); in the assay with SNB-19 CNS, 14.8%; in the assay on U251 CNS it was -58.6% (active); in the assay on PC-3 prostate, 26.8%; in the assay with SK-MEL-5 melanoma it was 67.3%. Also, the growth with UACC-62 melanoma was 55.7%; in the assay on LOX IMVI melanoma, 43.6%; in the assay on SK-MEL-28 melanoma, 1.35% (active); in the assay with SK-MEL-2 melanoma, 88.8%.

Consider `CCOC(=O)c1c(Nc2ccccc2)nn2c(N)c(C#N)c(-c3ccc(Cl)cc3)nc12`, for which the growth in the assay with HT29 colon was 73.1%; with SNB-75 CNS, -11.2% (active); in the assay with SNB-19 CNS, 89.8%; in the assay with U251 CNS it was 44.6%; in the assay on PC-3 prostate, 40.9%; in the assay with SK-MEL-5 melanoma, 94.8%. For the same compound, the growth was 70% in the assay with UACC-62 melanoma, 49.3% in the assay with LOX IMVI melanoma, 78.5% with SK-MEL-28 melanoma and 87% with SK-MEL-2 melanoma.

As for `O=C1c2c(c3c4cccnc4[nH]c3c3ccc4ccccc4c23)C(=O)N1CCO`, the growth in the assay with HT29 colon is 75.6%; in the assay on SNB-75 CNS, 118%; with SNB-19 CNS it was 69.9%; in the assay with U251 CNS, 51.4%; in the assay with PC-3 prostate, 70.1%; in the assay with SK-MEL-5 melanoma, 81.4%. In addition, the growth was 46.5% in the assay on UACC-62 melanoma, 51.7% in the assay with LOX IMVI melanoma, 102% in the assay with SK-MEL-28 melanoma and 138% with SK-MEL-2 melanoma.

For the compound `Cc1sc2c(c1C)c(=O)nc1c(-c3nc(-c4ccc(F)cc4)no3)n[nH]n12`, the growth in the assay with HT29 colon was 110%; in the assay on SNB-75 CNS, 85.7%; with SNB-19 CNS, 101%; in the assay with U251 CNS, 102%; in the assay on PC-3 prostate, 89.6%; in the assay on SK-MEL-5 melanoma, 107%. In addition, the growth is 97.8% in the assay on UACC-62 melanoma, 93.7% in the assay with LOX IMVI melanoma, 115% in the assay on SK-MEL-28 melanoma and 113% with SK-MEL-2 melanoma.

Turning to `c1ccc(CNc2ncnc3ccc(-c4cnc5[nH]ncc5c4)cc23)cc1`, the growth in the assay on HT29 colon is 70.6%; with SNB-75 CNS, 54.5%; with SNB-19 CNS, 72.7%; in the assay with U251 CNS it was 81.6%; in the assay with PC-3 prostate it was 70.3%; with SK-MEL-5 melanoma it was 88.4%. The growth in the assay with UACC-62 melanoma was 76%; in the assay on LOX IMVI melanoma, 52.7%; in the assay on SK-MEL-28 melanoma, 82.7%; with SK-MEL-2 melanoma it was 81.6%.

On to `N#Cc1c(-c2ccc(Cl)cc2)nc(SCc2ccccc2)nc1N1CCNCC1`, for which the growth was -47.6% (active) in the assay with HT29 colon; 69.5% in the assay with SNB-75 CNS; 69.8% in the assay on SNB-19 CNS; -65.6% (active) in the assay with U251 CNS; 59.2% in the assay on PC-3 prostate; 84.5% with SK-MEL-5 melanoma. The growth in the assay with UACC-62 melanoma is 89.8%; in the assay with LOX IMVI melanoma, -71.5% (active); with SK-MEL-28 melanoma, 108%; in the assay with SK-MEL-2 melanoma, 112%.

Regarding `COc1cc2nc(-c3ccc(Cl)cc3)cc(OCCCNCC3CCCO3)c2cc1OC` (stereo not given), the growth in the assay on HT29 colon was 16.1%; in the assay with SNB-75 CNS it was 60.4%; with SNB-19 CNS it was 82.5%; in the assay on U251 CNS, 61.4%; in the assay with PC-3 prostate, 52.2%; in the assay with SK-MEL-5 melanoma, 50.1%. Also, the growth with UACC-62 melanoma is -56.2% (active); in the assay on LOX IMVI melanoma, -47.8% (active); with SK-MEL-28 melanoma, 8.95% (active); with SK-MEL-2 melanoma it was 124%.

For the compound `NC(=O)c1cc(-c2ccc3ncnc(N4CCc5cc(F)c(Cl)cc54)c3c2)cnc1N`, the growth with HT29 colon was 21%; in the assay with SNB-75 CNS, -25% (active); in the assay on SNB-19 CNS, 39.5%; in the assay on U251 CNS, 40.8%; in the assay on PC-3 prostate, 25%; in the assay with SK-MEL-5 melanoma it was 52.1%. Also, the growth with UACC-62 melanoma was 26%; in the assay with LOX IMVI melanoma, 24%; with SK-MEL-28 melanoma, 28.8%; with SK-MEL-2 melanoma, -51.5% (active).

As for `c1ccc2c(NCCCN3CCOCC3)c3oc4ccccc4c3nc2c1`, the growth in the assay on HT29 colon is -48.2% (active); with SNB-75 CNS, -4.26% (active); with SNB-19 CNS, 5.03% (active); with U251 CNS, -2.33% (active); in the assay on PC-3 prostate it was 7.6% (active); with SK-MEL-5 melanoma it was -90.4% (active). Besides, the growth in the assay with UACC-62 melanoma is -52.1% (active); in the assay on LOX IMVI melanoma, -38.6% (active); with SK-MEL-28 melanoma, -46.9% (active); with SK-MEL-2 melanoma, -75.4% (active).

For the compound `CN(C)c1ccc(-c2c(NC(C)(C)C)nc3c(OCCc4ccccc4)cccn23)cc1`, the growth with HT29 colon was 10.2%; with SNB-75 CNS, 48.4%; in the assay with SNB-19 CNS, 19.3%; in the assay on U251 CNS, 13.6%; in the assay on PC-3 prostate, 0.316% (active); with SK-MEL-5 melanoma it was -69.4% (active). Also, the growth is 35.1% in the assay with UACC-62 melanoma, 11.5% in the assay on LOX IMVI melanoma, 35.1% with SK-MEL-28 melanoma and 25.3% in the assay with SK-MEL-2 melanoma.

For the compound `CN1C(=O)N(c2ccccc2)C2N=C(N/N=C/c3ccccc3)SC21` (stereo not given), the growth in the assay with HT29 colon is 3.18% (active); with SNB-75 CNS it was -13.5% (active); in the assay on SNB-19 CNS, 53%; in the assay on U251 CNS, 15.8%; in the assay on PC-3 prostate, 33%; with SK-MEL-5 melanoma, 5.76% (active). In addition, the growth with UACC-62 melanoma was 44.4%; in the assay on LOX IMVI melanoma, 23.2%; in the assay with SK-MEL-28 melanoma, 61.3%; with SK-MEL-2 melanoma, -3.76% (active).

Regarding `Nc1cc(-c2c[nH]c3ccccc23)nc2cc(-c3c[nH]c4ccccc34)nn12`, the growth with HT29 colon was 9.63% (active); with SNB-75 CNS, 82.5%; in the assay with SNB-19 CNS it was 86.2%; in the assay on U251 CNS it was 29.7%; in the assay on PC-3 prostate, 60.6%; in the assay on SK-MEL-5 melanoma, 45.6%. The growth in the assay with UACC-62 melanoma is 87.5%; with LOX IMVI melanoma, -25.2% (active); in the assay with SK-MEL-28 melanoma, 59.6%; in the assay with SK-MEL-2 melanoma, 96%.
